The results in this text go back to PubChem BioAssay (NCATS).

Results filed as inconclusive are left out. A call without a number means that no potency is given here. Active and inactive are the calls of the source. Calls come from the whole dose curve; as a rule, active = well fitted curve in the direction sought with a large enough effect; inconclusive = small, poorly fitted or top-dose-only effect, or another doubt; inactive = no such curve, though single readings can be large; an effect the other way counts as inactive or inconclusive.

Sequence of Ubiquitin carboxyl-terminal hydrolase 1 (Homo sapiens) (O94782 whole entry, looked up): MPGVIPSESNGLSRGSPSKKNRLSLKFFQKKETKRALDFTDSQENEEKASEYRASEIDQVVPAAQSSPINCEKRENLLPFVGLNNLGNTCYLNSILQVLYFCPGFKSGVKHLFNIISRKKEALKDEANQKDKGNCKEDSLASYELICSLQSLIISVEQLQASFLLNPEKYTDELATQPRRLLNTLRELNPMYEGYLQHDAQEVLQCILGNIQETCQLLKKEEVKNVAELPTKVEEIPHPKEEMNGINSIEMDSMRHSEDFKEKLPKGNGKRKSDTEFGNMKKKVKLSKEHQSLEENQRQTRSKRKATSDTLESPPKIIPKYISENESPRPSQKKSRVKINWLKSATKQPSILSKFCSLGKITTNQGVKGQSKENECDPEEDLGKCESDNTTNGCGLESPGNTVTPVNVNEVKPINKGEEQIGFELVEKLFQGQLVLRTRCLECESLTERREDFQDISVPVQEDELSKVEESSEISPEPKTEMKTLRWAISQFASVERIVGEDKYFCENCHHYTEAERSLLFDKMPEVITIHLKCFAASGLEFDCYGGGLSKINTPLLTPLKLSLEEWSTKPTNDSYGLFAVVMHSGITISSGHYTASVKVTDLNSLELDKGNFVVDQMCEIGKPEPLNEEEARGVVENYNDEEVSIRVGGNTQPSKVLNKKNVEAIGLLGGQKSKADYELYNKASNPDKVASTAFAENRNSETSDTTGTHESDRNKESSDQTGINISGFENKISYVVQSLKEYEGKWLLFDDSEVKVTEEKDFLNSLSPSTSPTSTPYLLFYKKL
Sequence of phosphoglycerate mutase (Leishmania major) (Q4Q090 1-553): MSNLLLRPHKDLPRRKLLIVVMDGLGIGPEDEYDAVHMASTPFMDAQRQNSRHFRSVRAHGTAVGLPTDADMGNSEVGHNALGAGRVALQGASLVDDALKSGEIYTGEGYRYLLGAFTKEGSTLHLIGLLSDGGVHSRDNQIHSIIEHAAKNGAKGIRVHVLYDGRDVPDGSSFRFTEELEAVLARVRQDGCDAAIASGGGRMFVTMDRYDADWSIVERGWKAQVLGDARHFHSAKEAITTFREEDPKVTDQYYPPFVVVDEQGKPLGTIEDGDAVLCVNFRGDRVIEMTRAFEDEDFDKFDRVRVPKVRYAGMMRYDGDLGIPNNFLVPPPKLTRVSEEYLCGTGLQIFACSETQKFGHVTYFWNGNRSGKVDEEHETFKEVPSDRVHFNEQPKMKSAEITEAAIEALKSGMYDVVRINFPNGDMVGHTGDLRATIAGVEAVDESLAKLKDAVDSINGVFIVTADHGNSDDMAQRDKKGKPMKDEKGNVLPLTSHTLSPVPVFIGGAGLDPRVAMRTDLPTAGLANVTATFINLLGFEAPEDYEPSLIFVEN

The first test deals with phosphoglycerate mutase (Leishmania major) (UniProt Q4Q090). The experiment in a line: qHTS Validation Assay to Find Inhibitors of Phosphoglycerate Mutase (AID 504548).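 Note: end-point luminescence from Kinase-GloPlus after the PGAM reaction.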 The settings on record: biochemical enzyme activity; series mostly up to 57.5 µM. An outline of the steps:
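L. major PGAM (1.25nM final) was added to substrate buffer and pinned compound, incubated 45 minutes at room temperature, then Kinase-GloPlus added; luminescence read after 10 minutes. Buffer: 100 mM TEA pH 7.6, 5 mM MgCl2, 0.01% Tween-20.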
On to `COc1ccc(C(=O)N2CCCC2=O)cc1`, for which the call was inactive.

In the case of `O=C(O)c1nn(Cc2ccc(Cl)cc2Cl)c2ccccc12`, the outcome was inactive.

As to `COC(=O)C1=CCCN(C)C1`, the outcome was inactive.

With `NC(=O)CN1CCCC1=O`, the call was inactive.

Test system in another test: not listed separately
In words: Inducers of the Endoplasmic Reticulum Stress Response (ERSR) in human glioma: Validation (AID 504836). The settings on record: human glioma cells, ER stress response reporter; series mostly up to 38.3 µM. An outline of the steps: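 Stably transfected U87-MG human glioma cells carrying a GRP78-based luminescent sensor were seeded at 1000 cells/well, pin-dosed with compounds and incubated 16 h. Luciferase reagent was then added, and end-point luminescence was read after 10 min at room temperature.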
Take `COc1ccc2c(c1)c(CC(=O)O)c(C)n2C(=O)c1ccc(Cl)cc1`: the compound was classed as inactive.

For `COc1ccc(C(=O)N2CCCC2=O)cc1`, the call was inactive.

As for `O=C1N(c2ccccc2)c2ccccc2C1(Cc1ccncc1)Cc1ccncc1`, the call was inactive.

Consider `CN(C)CC[C@@H](c1ccc(Cl)cc1)c1ccccn1`, for which the compound was called inactive.

As to `Cc1ccc(C(=O)Nc2ccc(S(=O)(=O)O)c3cc(S(=O)(=O)O)cc(S(=O)(=O)O)c23)cc1NC(=O)c1cccc(NC(=O)Nc2cccc(C(=O)Nc3cc(C(=O)Nc4ccc(S(=O)(=O)O)c5cc(S(=O)(=O)O)cc(S(=O)(=O)O)c45)ccc3C)c2)c1`, the compound was called inactive.

Take `COc1cc(C(=O)OCCCN2CCCN(CCCOC(=O)c3cc(OC)c(OC)c(OC)c3)CC2)cc(OC)c1OC`: the compound was called inactive.

With `CCn1ccnc1CC1COc2ccccc2O1` (stereo not drawn), the result was inactive.

`CN(C)CCN(Cc1cccs1)c1ccccn1`: the result was inactive.

`C[C@]12CCC(=O)C=C1CC[C@@H]1[C@@H]2C(=O)C[C@@]2(C)[C@H]1CC[C@]2(O)C(=O)CO`: the compound was called inactive.

As for `N[C@@H](Cc1c[nH]c2ccc(O)cc12)C(=O)O`, the compound was classed as inactive.

With `CN(C)CCC(c1ccccc1)c1ccccn1` (stereo not drawn), the outcome was inactive.

For the compound `O=C(O)CCc1nc(-c2ccccc2)c(-c2ccccc2)o1`, the compound was called inactive.

For the compound `CC(C)COCC(CN(Cc1ccccc1)c1ccccc1)N1CCCC1` (stereo not drawn), the compound was classed as inactive.

Turning to `O=C(O)c1nn(Cc2ccc(Cl)cc2Cl)c2ccccc12`, the compound was classed as inactive.

With `NCCc1cnc[nH]1`, the compound was classed as inactive.

Take `c1cc(CN2CCCCC2)cc(OCCCNc2nc3ccccc3s2)c1`: the compound was classed as inactive.

Take `CCCCCN(CCCCC)C(=O)C(CCC(=O)O)NC(=O)c1ccc(Cl)c(Cl)c1` (stereo not drawn): the compound was classed as inactive.

Take `COC(=O)[C@@H](N)Cc1ccc(O)c(O)c1`: the compound was classed as inactive.

On to `CC(C)NCC(O)COc1ccc(COCCOC(C)C)cc1` (stereo not drawn), for which the call was inactive.

On to `CCCCNc1cc(C(=O)O)cc(S(N)(=O)=O)c1Oc1ccccc1`, for which the call was inactive.

For the compound `Nc1c2c(nc3ccccc13)CCCC2`, the result was inactive.

For `NS(=O)(=O)c1cc2c(cc1Cl)NC(C1CC3C=CC1C3)NS2(=O)=O` (stereo not drawn), the outcome was inactive.

`COCCc1ccc(OCC(O)CNC(C)C)cc1` (stereo not drawn): the result was inactive.

For `Brc1c(NC2=NCCN2)ccc2nccnc12`, the compound was called inactive.

For the compound `C(=C\c1ccccc1)/CN1CCN(C(c2ccccc2)c2ccccc2)CC1`, the call was inactive.

Regarding `O=C(Nc1ccc([N+](=O)[O-])cc1Cl)c1cc(Cl)ccc1O`, the outcome was inactive.

Regarding `COc1ccc(CN(CCN(C)C)c2ccccn2)cc1`, the compound was called inactive.

For `COC(=O)C1=CCCN(C)C1`, the compound was called inactive.

Turning to `CCOC(=O)C1=C[C@]2(CC)CCCN3CCc4c(n1c1ccccc41)[C@@H]32`, the result was inactive.

For `Cc1ccc(/C(=C\CN2CCCC2)c2ccccn2)cc1`, the call was inactive.

Take `CCCN(CCC)C(=O)C(CCC(=O)O)NC(=O)c1ccccc1` (stereo not drawn): the compound was called inactive.

Take `NC(=O)CN1CCCC1=O`: the call was inactive.

Turning to `CC(C)(C)c1ccc(C(O)CCCN2CCC(C(O)(c3ccccc3)c3ccccc3)CC2)cc1` (stereo not drawn), the compound was called inactive.

Take `c1cnc(N2CCN(Cc3ccc4c(c3)OCO4)CC2)nc1`: the compound was classed as inactive.

Take `CN(C)CCCN1c2ccccc2Sc2ccccc21`: the compound was classed as inactive.

In the case of `CSc1ccc2c(c1)C(N1CCN(C)CC1)Cc1ccccc1S2` (stereo not drawn), the outcome was inactive.

In the case of `OC(CCN1CCCCC1)(c1ccccc1)C1CC2C=CC1C2` (stereo not drawn), the compound was classed as inactive.

Another test concerns the target Ubiquitin carboxyl-terminal hydrolase 1 (Homo sapiens) (UniProt O94782). In words: Inhibitors of USP1/UAF1: Pilot qHTS (AID 504865).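 Note: rhodamine fluorescence freed from ubiquitin-rhodamine substrate followed over time; top concentration of the series differs between compounds; nearly all actives have a fitted effect of over 35% in size.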 The following applies: purified USP1/UAF1, Ub-rhodamine cleavage fluorescence; series mostly up to 114 µM. An outline of the steps: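 Enzyme-free wells gave the negative control, while test wells held 1nM USP1/UAF1 preincubated with compound for 15 min at room temperature. Ub-Rho at 150nM final started the reaction, and fluorescence at 480/540 nm was recorded kinetically.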
(qHTS replaces the single test concentration by a dilution series.)
Take `COc1ccc(C(=O)N2CCCC2=O)cc1`: the Potency entry is “inactive”.

Take `O=C(O)c1nn(Cc2ccc(Cl)cc2Cl)c2ccccc12`: the Potency result was “inactive”.

On to `COC(=O)C1=CCCN(C)C1`, for which the Potency entry is “inactive”.

In the case of `NC(=O)CN1CCCC1=O`, the Potency entry is “inactive”.

Test system in the next test: not listed separately
In words: qHTS for Inhibitors of ATXN expression: Validation of Cytotoxic Assay (AID 588349).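 Note: cells exposed to compound for 72 hr.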 The settings on record: cytotoxicity counter-screen for ATXN expression inhibitors, cell viability; series mostly up to 57.1 µM. An outline of the steps:
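HEK293, compound dose series, 72 hr / 37 degrees C; viability via CellTiter Glo (intracellular ATP).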
As to `COc1ccc(C(=O)N2CCCC2=O)cc1`, the call was inactive.

For the compound `O=C(O)c1nn(Cc2ccc(Cl)cc2Cl)c2ccccc12`, the call was inactive.

As to `COC(=O)C1=CCCN(C)C1`, the result was inactive.

Regarding `NC(=O)CN1CCCC1=O`, the compound was called inactive.

Test system in another test: not listed separately
In words: qHTS for Inhibitors of ATXN expression: Validation (AID 588378). Note: nearly all actives have a fitted effect of over 75% in size. The following applies: cell-based ATXN2 expression reporter assay, luminescence; series mostly up to 57.1 µM. An outline of the steps: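 After a 2 h attachment and 24 h compound incubation, HEK293-ATXN2-FFLuc wells are read for fluorescence at 405 nm excitation/525 nm emission as a viability measure, then for Bright-Glo luminescence reflecting ATXN2 expression.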
With `COc1ccc(C(=O)N2CCCC2=O)cc1`, the Potency result was “inactive”.

On to `O=C(O)c1nn(Cc2ccc(Cl)cc2Cl)c2ccccc12`, for which the Potency result was “inactive”.

Turning to `COC(=O)C1=CCCN(C)C1`, the Potency result is “inactive”.

Regarding `NC(=O)CN1CCCC1=O`, the Potency result was “inactive”.
